In ChEMBL document CHEMBL4808148, “HDAC6 screening dataset using tau-based substrate in an enzymatic assay yields selective inhibitors and activators” (2021):
The whole screen tested about 5,600 compounds, of which about 150 (2.7%) showed an effect of 50% or more. Only a selection was taken, and strong results are over-represented in it overall.

Legend:
[1] = biological target: T1, Protein deacetylase HDAC6 (Homo sapiens) (UniProt Q9UBN7); conditions: at 10 µM
T1 sequence (whole entry): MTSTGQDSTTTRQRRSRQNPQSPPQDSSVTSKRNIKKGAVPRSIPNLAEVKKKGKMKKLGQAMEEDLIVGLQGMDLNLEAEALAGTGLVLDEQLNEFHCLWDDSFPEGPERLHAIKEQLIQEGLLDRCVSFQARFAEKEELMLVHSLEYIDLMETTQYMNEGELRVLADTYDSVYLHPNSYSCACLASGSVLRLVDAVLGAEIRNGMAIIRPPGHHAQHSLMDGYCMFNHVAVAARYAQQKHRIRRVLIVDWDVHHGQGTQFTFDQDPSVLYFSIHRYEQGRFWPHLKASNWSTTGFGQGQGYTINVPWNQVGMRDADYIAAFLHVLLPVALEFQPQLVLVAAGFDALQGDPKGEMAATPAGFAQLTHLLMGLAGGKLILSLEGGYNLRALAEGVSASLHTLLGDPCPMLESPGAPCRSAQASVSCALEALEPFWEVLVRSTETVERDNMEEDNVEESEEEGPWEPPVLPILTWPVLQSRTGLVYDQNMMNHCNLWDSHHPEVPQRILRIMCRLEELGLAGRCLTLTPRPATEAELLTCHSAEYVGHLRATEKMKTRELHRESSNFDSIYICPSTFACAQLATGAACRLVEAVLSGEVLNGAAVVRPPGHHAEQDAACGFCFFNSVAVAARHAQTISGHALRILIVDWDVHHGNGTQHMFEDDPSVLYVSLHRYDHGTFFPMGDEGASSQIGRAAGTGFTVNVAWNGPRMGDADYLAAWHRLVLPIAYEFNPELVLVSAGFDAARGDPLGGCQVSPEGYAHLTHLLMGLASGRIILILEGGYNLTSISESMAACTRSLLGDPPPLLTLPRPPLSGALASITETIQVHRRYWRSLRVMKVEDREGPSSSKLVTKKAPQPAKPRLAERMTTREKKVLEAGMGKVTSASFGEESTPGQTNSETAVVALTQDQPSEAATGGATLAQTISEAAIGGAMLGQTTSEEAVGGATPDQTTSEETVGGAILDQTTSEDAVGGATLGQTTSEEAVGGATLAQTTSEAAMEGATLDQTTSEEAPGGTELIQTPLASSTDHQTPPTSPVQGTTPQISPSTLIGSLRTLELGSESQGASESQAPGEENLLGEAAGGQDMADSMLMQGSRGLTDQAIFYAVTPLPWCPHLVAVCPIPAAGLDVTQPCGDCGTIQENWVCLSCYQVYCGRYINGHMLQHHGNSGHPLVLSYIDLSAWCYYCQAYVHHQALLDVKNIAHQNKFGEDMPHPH

[2] = biological target: Protein deacetylase HDAC6 (Homo sapiens) (UniProt Q9UBN7); conditions: at 10 µM; remark: listed apart in the source

Row | Compound | inhibition [1] [%] | inhibition [2] [%]
1 | O=C(c1ccc(CN2CCOCC2)cc1)N1CCN(C2CC2)CC1 | 4.17 | 
2 | O=C(O)c1cc(=O)c2ccccc2o1 | 10.2 | 
3 | O=C1c2c(O)ccc(O)c2C(=O)c2c(NCCNCCO)ccc(NCCNCCO)c21 | 16 | 
4 | CC(C)(C)[C@H]1CC[C@H](CC2=C(O)C(=O)c3ccccc3C2=O)CC1 | 4.06 | 
5 | COC(=O)C1=C(C)NC(C)=C(C(=O)OC/C=C/c2ccccc2)C1c1cccc([N+](=O)[O-])c1 (configuration not stated) | -8.71 | 
6 | c1nc2c(NC3CCCCC3)nc(Nc3ccc(N4CCOCC4)cc3)nc2[nH]1 | -4.12 | 
7 | COc1cc(-n2cnc3cc(-c4ccc(Cl)cc4)sc3c2=O)ccc1OCCN1CCCC1 | 2.09 | 
8 | NS(=O)(=O)C#Cc1ccccc1 | -5.38 | 
9 | SPIRAMYCIN, CHEMBL6195749 |  | -1.63
10 | CS(=O)(=O)N1CCN(Cc2cc3nc(-c4cccc5[nH]ncc45)nc(N4CCOCC4)c3s2)CC1 | 3.78 | 
11 | C1Cc2[nH]nc(-c3nn[nH]n3)c2C1 | -4.01 | 
12 | O=C(O)CC/C=C\C[C@@H]1CO[C@H](c2ccccc2Cl)O[C@@H]1c1ccccc1O | 11.4 | 
13 | Cc1cc(C)c(N)c(C#Cc2cccc(F)c2)n1 | 93 | 
14 | CCOc1ccc(NC(=S)N2CCC(C(O)(c3ccccc3)c3ccccc3)CC2)cc1 | -1.16 | 
15 | COc1ccc(Oc2c(Cl)cnn(C3c4ccccc4-c4ccccc43)c2=O)cc1 | 3.12 | 
16 | COc1ccc(/C=C/C(=O)O)cc1 | -6.98 | 

Row | Compound | inhibition [1] [%] | inhibition [2] [%]
17 | O=C(O)COc1cccc(CN(Cc2ccc(-n3cccn3)cc2)S(=O)(=O)c2cccnc2)c1 | 0.4 | 
18 | C/C(O)=C(\C#N)C(=O)Nc1ccc(C(F)(F)F)cc1 | 98.6 | 
19 | NS(=O)(=O)c1ccc(NC(=O)Nc2ccc(F)cc2)cc1 | 0.46 | 
20 | O=C(Nc1ccncc1)c1cc([N+](=O)[O-])ccc1Cl | -9.26 | 
21 | O=C1COc2c(CCNCCN(C(=O)CCNCCc3ccc(Cl)c(Cl)c3)C3CCCCC3)ccc(O)c2N1 | 3.6 | 
22 | O=C(/C=C/C=C/c1ccc2c(c1)OCO2)N1CCCCC1 | 61.2 | 
23 | COc1ccc(OCC2c3cc(OC)c(OC)cc3CCN2C(=O)c2cccc(Cl)c2)cc1 (configuration not stated) | -0.3 | 
24 | N#Cc1cc(F)cc(-c2nc(-c3ccc(F)cn3)no2)c1 | 42 | 
25 | O=C1COc2nccc(-c3ccccc3F)c2CN1Cc1cc(C(F)(F)F)cc(C(F)(F)F)c1 | -5.84 | 
26 | c1ccc2[nH]c(-c3cscn3)nc2c1 | 84.5 | 
27 | CC(C)c1ccc(-c2cc(=O)c3ccccc3o2)cc1 | 77.3 | 
28 | Nc1cc2c3ccccc3ccc2c2ccccc12 | 23.6 | 
29 | COc1cc2nc(N3CCN(C(=O)C4COc5ccccc5O4)CC3)nc(N)c2cc1OC (configuration not stated) | -3.15 | 
30 | CC[C@@H]1C[C@H](N(Cc2cc(C(F)(F)F)cc(C(F)(F)F)c2)C(C)=O)c2cc(C(F)(F)F)ccc2N1C(=O)OC(C)C | 88.1 | 
31 | O=C(O)[C@H]1O[C@H](Oc2cc3oc(-c4ccccc4)cc(=O)c3c(O)c2O)[C@H](O)[C@@H](O)[C@@H]1O | -2.69 | 
32 | COC(=O)[C@H](CC(C)C)NC(=O)c1ccc(NC[C@@H](N)CS)cc1-c1cccc2ccccc12 | 3.13 | 
